Compounds with a hit are over-represented: about 0.84% of the library has one in this group of screens.
SRC1 TRFRET art: counter-screen for PPARgamma SRC-1 recruitment agonists: TR-FRET artefact | TR-FRET ratio at 8 µM | TR-FRET detection artefact counter-screen, emission ratio; active compounds read high | 99,000 tested, 0.34% active | AID 1051; in the data active = TR-FRET ratio above about 2300
PPARg SRC-1 ag: promotes SRC-1 coactivator recruitment by human PPARgamma. PPARgamma-SRC-1 coactivator recruitment biochemical assay. P37231. 200,000 tested, 0.41% active. AID 631. activation, % at 8 µM; in the data active = activation above about 19%
PPARg SRC3 recr: promotes SRC-3 coactivator recruitment by human PPARgamma | P37231 | biochemical PPARgamma/SRC-3 coactivator recruitment assay | activation, % at 8 µM | 200,000 tested, 0.26% active | AID 731; in the data active = activation above about 23%
TR-FRET SRC-2 ct: flags TR-FRET format artefacts in PPARgamma SRC-2 recruitment agonist screen; TR-FRET artefact counter-screen; active compounds read high; TR-FRET ratio at 8 µM; 200,000 tested, 0.4% active; AID 1049; in the data active = TR-FRET ratio above about 2000
SRC3 TRFRET art: TR-FRET artefact, counter-screen to PPARgamma/SRC-3 agonist assay; PPARgamma/SRC-3 format; active compounds read high; TR-FRET ratio at 8 µM; 99,000 tested, 0.39% active; in the data active = TR-FRET ratio above about 2000
PPARg SRC2 recr: PPARgamma-driven SRC-2 recruitment agonism; PPARgamma LBD-SRC-2 recruitment, biochemical; 200,000 tested, 0.34% active; P37231; activation, % at 8 µM
PPARg SRC2 conf: human PPARgamma SRC-2 recruitment agonism, confirmation; shares compounds with PPARg SRC3 recr; biochemical SRC-2 recruitment by PPARgamma; activation, % at 8 µM; 790 tested, 52% active; AID 1297
PPARg SRC1 ag: human PPARgamma SRC-1 recruitment agonism, confirmation. AID 1300. activation, % at 8 µM. shares compounds with PPARg SRC3 recr. PPARgamma–SRC-1 coactivator recruitment biochemical assay. 790 tested, 43% active; in the data active = activation above about 20%
PPARg SRC3 conf: confirmation of agonists of SRC-3 recruitment by human PPARgamma. shares compounds with PPARg SRC3 recr. biochemical PPARgamma-SRC-3 coactivator recruitment, agonist mode. activation, % at 8 µM. 790 tested, 29% active. AID 1301; in the data active = activation above about 24%
A number is an active result; - = inactive; . = no result shown. Cut-off read from the data, not from the text of the source, unless noted: active = activation above about 22%; inactive = the rest.

SMILES | SRC1 TRFRET art | PPARg SRC-1 ag | PPARg SRC3 recr | TR-FRET SRC-2 ct | SRC3 TRFRET art | PPARg SRC2 recr | PPARg SRC2 conf | PPARg SRC1 ag | PPARg SRC3 conf
C#CCn1c(=NC(=O)CN2C(=O)CCC2=O)sc2cc(S(N)(=O)=O)ccc21 | - | - | - | - | - | - | . | . | .
O=c1c(Cl)c(Cl)cnn1-c1ccccc1 | - | - | - | - | - | - | . | . | .
O=C(O)COc1ccc2nsnc2c1Cl | . | 38 | 50 | 2267 | . | 37 | 46 | 42 | 27
N#Cc1ccc2ccn(CC(=O)NCc3ccccc3)c2c1 | . | - | - | - | . | - | . | . | .
Cc1nn(C)c(C)c1NC(=O)CSc1nc(-c2ccccc2Cl)nc2c1cnn2-c1ccccc1 | . | 19.3 | - | - | . | - | - | - | -
CC(=O)c1sc(NC(=O)C(C)C)nc1C | . | 59 | 83 | 3308 | . | 81 | 54 | 37 | 39
O=C(Nc1cccnc1)c1sc2cccc(F)c2c1Cl | - | - | - | - | - | - | . | . | .
Clc1ccc(CON/C=N/c2ncnc3sccc23)c(Cl)c1 | . | - | - | - | . | - | . | . | .
COc1ccc(C(CC(=O)Nc2ccc(Cl)cc2F)NC(=O)C(F)(F)F)cc1 (stereo not drawn) | . | 18.7 | - | - | . | - | - | - | -
COc1ccc(-c2cc(-c3ccccc3)nc3ncnn23)cc1 | - | - | - | - | - | - | . | . | .
CCc1ccccc1N/C(=N\S(=O)(=O)c1ccccc1)C(F)(F)F | - | - | - | - | - | - | . | . | .
COC(=O)[C@@]1(Cc2ccc(OC)cc2)[C@H]2c3cc(C(=O)N4CCCC4)n(CCc4c[nH]c5ccc(O)cc45)c3C[C@H]2CN1C(=O)c1ccccc1 | - | - | - | - | - | - | . | . | .
Cc1ccnc2nc(C(=O)N3CCN(S(=O)(=O)c4ccccc4)CC3)nn12 | . | - | - | - | . | - | . | . | .
O=c1c2cn[nH]c2nc(SCc2ccccc2F)n1-c1ccc(Br)cc1 | - | - | - | - | - | - | . | . | .
O=C(N=Nc1c(O)n(Cc2ccccc2)c2ccccc12)c1ccc(O)cc1 | - | - | - | - | - | - | . | . | .
CCc1cccc(NC(=O)Cc2ccc(OC)c(OC)c2)c1 | - | - | - | - | - | - | . | . | .
COc1cccc(-c2csc(N3CCN(C(=S)Nc4ccccc4Cl)CC3)n2)c1 | . | - | - | - | . | - | . | . | .
COC(=O)c1c(-c2cccs2)csc1NC(=O)c1cccnc1 | . | - | - | - | . | - | . | . | .
O=C(COC(=O)CCSc1ccccc1)Nc1cc(F)ccc1F | - | - | - | - | - | - | . | . | .
O=C1CC(c2cccc(Cl)c2)C(n2cncn2)C(=O)C1C1NCCc2ccccc21 (stereo not drawn) | . | - | - | - | . | - | . | . | .
CCn1c(=O)cc(SCC(=O)Nc2cccc(C)n2)c2ccccc21 | 3815 | 58.1 | 37.8 | 3523 | 3307 | 37.3 | 47.8 | 32.3 | 34.5
CN1/C(=C/c2cc[n+](C)c3ccccc23)C=Cc2ccccc21 | 2343 | 33.2 | 25.6 | 1994 | 2217 | 42.4 | - | - | -
COc1ccc(-c2oc3ncn4nc(COc5ccccc5)nc4c3c2-c2ccc(OC)cc2)cc1 | . | - | - | - | . | - | . | . | .
O=C(CSc1ncnc2c1oc1ccccc12)Nc1nc2ccccc2s1 | . | 30 | 39 | - | . | - | 44 | 31 | 28
COC(=O)c1c(NC(=O)c2ccco2)sc(C(=O)N(C)C)c1C | . | - | - | - | . | - | . | . | .
SMILES | SRC1 TRFRET art | PPARg SRC-1 ag | PPARg SRC3 recr | TR-FRET SRC-2 ct | SRC3 TRFRET art | PPARg SRC2 recr | PPARg SRC2 conf | PPARg SRC1 ag | PPARg SRC3 conf
O=c1/c(=C/c2ccc(O)c([N+](=O)[O-])c2)sc2nc3ccccc3n12 | - | - | - | - | - | - | . | . | .
Cc1ccccc1Nc1nc(-c2ccccc2)c(C(=O)Nc2cccnc2)s1 | 2835 | 24 | - | 1978 | 2456 | 26 | 44 | 36 | 26
CCOc1ccc(-c2nnn(CC(=O)N3CCCC3)n2)cc1OCC | . | - | - | - | . | - | . | . | .
N#Cc1c(Cl)nc(SCc2ccccc2)nc1-c1ccccc1 | . | 59.4 | 70.0 | 2883 | . | 67.1 | 80.3 | 65.0 | 54.2
CCOc1cc(CNc2ccc(N3CCCCC3)cc2)cc(Br)c1OCC(=O)NC(C)(C)C | - | - | - | - | - | - | . | . | .
CCOc1ccc2[nH]cc(C(=O)NCCCN3CCOCC3)c(=O)c2c1 | - | - | - | - | - | - | . | . | .
COC(=O)c1ccc(CSc2ncnc3c2oc2ccccc23)o1 | . | 56 | 50 | 1972 | . | 29 | 44 | 29 | 31
CN(C)c1ccc(N=C/C=C2/N(C)c3ccccc3C2(C)C)cc1 | - | 28 | - | 2099 | 2085 | 32 | - | - | -
COc1cc2oc(=O)c(Br)c(C)c2c(OC)c1OC | . | 41.4 | 62.4 | 2553 | . | 46.5 | 40.4 | 33.6 | 24.3
O=C(Nc1ccccn1)C(NS(=O)(=O)c1cccc2nsnc12)c1ccccc1 (stereo not drawn) | . | - | - | - | . | - | . | . | .
CC(C)OC(=O)CCCN1C(=O)c2ccc(N)cc2C1=O | . | - | - | - | . | 23 | - | - | -
CCOC(=O)c1c(-c2cccs2)csc1NC(=O)CCCC(=O)O | . | - | - | 2153 | . | 25.0 | 25.0 | - | -
CN(CCCNC(=O)CSc1cc(=O)n(C)c2cc(Cl)ccc12)Cc1ccccc1 | 3308 | 63.6 | 32.9 | 2902 | 2993 | - | 39.3 | 26.8 | 26.7
Cn1cc(Cl)c(-c2n[nH]c(=S)n2-c2ccccc2)n1 | 2497 | 30 | - | 2159 | 2184 | 35 | 27 | - | -
C/C(N)=C(/C#N)C(=O)CSc1nnc(Nc2cccc(C)c2C)s1 | . | - | - | - | . | - | . | . | .
CCSc1nc(N)c2c3c(sc2n1)CCC3 | . | - | 32 | 2185 | . | 28 | - | - | -
COc1ccc2c(c1)nc(SCC(=O)c1ccc(Br)s1)n2C | . | - | - | - | . | 28 | 39 | 27 | 28
N#Cc1cc2c(nc1SCc1ccc(Cl)cc1)CCCC2 | . | - | - | - | . | - | . | . | .
CCOc1ccc(C2C(C#N)=C(N)SC(N)=C2C#N)c(OCC)c1 | . | 27 | - | - | . | - | - | - | -
O=C(CSCc1ccc(Br)cc1)NCc1ccccn1 | - | - | - | - | - | - | . | . | .
N#Cc1cc2c(nc1SCC(=O)Nc1sc3c(c1C#N)CCC3)CCCC2 | . | - | - | - | . | - | . | . | .
Cc1nc2ccc(NC(=O)CCS(=O)(=O)c3ccccc3)cc2s1 | - | - | - | - | - | - | . | . | .
CCCc1cc(=O)[nH]c(/N=C(\N)Nc2ccccc2)n1 | . | - | - | - | . | - | . | . | .
CSc1cnn(Cc2ccccc2)c(=O)c1SCc1ccccc1 | 2367 | - | 24.4 | - | - | 29.7 | 84.6 | 61.4 | 56.9
Cc1onc(-c2ccccc2Cl)c1C(=O)Nc1nnc(-c2ccc(Br)cc2)s1 | . | 29 | - | 2175 | . | 28 | 32 | - | -

Source: PubChem BioAssay (The Scripps Research Institute Molecular Screening Center)
